From paper PMC7822874, “Chemoprotective antimalarials identified through quantitative high-throughput screening of Plasmodium blood and liver stage parasites” (Scientific Reports, 2021)
Where two headings read alike, the source gives them in different places.

Test system: P. berghei-ANKA-GFP-LucCON liver stage parasites in HepG2-A16-CD81EGFP cells
Conditions: 48 h

Structure (SMILES) | % viability (1 µM) | % viability (3 µM)
COc1ccc(-c2c[n+](CC(=O)c3cccs3)c3n2CCC3)cc1 [MLS000333575] | 1.153 | 0.8461
COC(=O)C1=C(C)NC(C)=C(C(=O)OCCCN2CCC(c3ccccc3)(c3ccccc3)CC2)C1c1cccc([N+](=O)[O-])c1 (stereo not shown) [NCGC00163135] | 0.1886 | 0.1117
